# Assay results published in PubChem BioAssay (EPA / NIEHS).
# Active and inactive are the calls of the source. The calls were made as follows: active = hit-call score of the fitted dose curve at least 0.9, where 1 is the maximum; inactive = score below 0.9.
# How the values were obtained:
# Details in all cases: mRNA level, 48 h; actives raise or lower the signal
# [1] = read-out: growth arrest and DNA damage 45 (GADD45G), GADD45G (gene 10912); assay: LTEA_HepaRG_GADD45G: Life Technologies and Expression Analysis (LTEA) Assay for growth arrest and DNA damage 45 (GADD45G) using HepaRG (AID 2283499)
# In short: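 GADD45G transcript level by qRT-PCR (housekeeping-normalized: ACTB, GAPDH, POLR2A) after 48 h chemical treatment of a single HepaRG lot in serum-free induction medium; eight-point half-log series up to 100 uM in 0.5% DMSO, duplicates, up- or down-regulation scored.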
# [2] = read-out: Glutamate-cysteine ligase regulatory (GCLM), GCLM (gene 2730); assay: LTEA_HepaRG_GCLM: Life Technologies and Expression Analysis (LTEA) Assay for Glutamate-cysteine ligase regulatory (GCLM) using HepaRG (AID 2283500)
# In short: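 In this multiplexed HepaRG gene-expression assay, GCLM mRNA change after 48 h treatment (8 concentrations, max 100 uM) was scored against DMSO by bidirectional curve fitting.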
# [3] = read-out: Glutathione S-transferase M3 (GSTM3), GSTM3 (gene 2947); assay: LTEA_HepaRG_GSTM3: Life Technologies and Expression Analysis (LTEA) Assay for Glutathione S-transferase M3 (GSTM3) using HepaRG (AID 2283501)
# In short: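 GSTM3 transcript levels came from Fluidigm TaqMan qRT-PCR normalized to three housekeeping genes, fitted in both directions against DMSO. HepaRG cultures received chemicals for 48 h in serum-free induction medium (0.5% DMSO), 8 half-log concentrations up to 100 uM, duplicate.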
# [4] = read-out: Heat shock 70 kDa protein 1 (HSPA1A), gene 3303; assay: LTEA_HepaRG_HSPA1A: Life Technologies and Expression Analysis (LTEA) Assay for Heat shock 70 kDa protein 1 (HSPA1A) using HepaRG (AID 2283502)
# In short: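 An oxidative-stress marker readout: HepaRG cells treated 48 h in duplicate with an eight-point series (highest 100 uM) had HSPA1A mRNA quantified by TaqMan qRT-PCR. Activity was fitted in both directions using 0.5% DMSO as baseline.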
# [5] = read-out: Hypoxia-inducible factor 1-alpha (Homo sapiens) (UniProt Q16665); assay: LTEA_HepaRG_HIF1A: Life Technologies and Expression Analysis (LTEA) Assay for Hypoxia-inducible factor 1 (HIF1A) Trancription factor using HepaRG (AID 2283503)
# In short: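 Gain- or loss-of-signal HIF1A mRNA changes are fitted against a DMSO baseline. HepaRG cultures receive eight concentrations, highest 100 uM, for 48 h in serum-free induction medium with 0.5% DMSO.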
# [6] = read-out: 3-Hydroxy-3-Methylglutaryl-CoA Synthase 2 (HMGCS2), HMGCS2 (gene 3158); assay: LTEA_HepaRG_HMGCS2: Life Technologies and Expression Analysis (LTEA) Assay for 3-Hydroxy-3-Methylglutaryl-CoA Synthase 2 (HMGCS2) using HepaRG (AID 2283504)
# In short: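 Readout is HMGCS2 transcript by qRT-PCR, housekeeping-normalised (ACTB/GAPDH/POLR2A) and fitted bidirectionally against 0.5% DMSO. Differentiated HepaRG cells received chemicals 48 h, duplicate wells, eight half-log concentrations topping at 100 uM.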
# [7] = read-out: HGF (gene 3082); assay: LTEA_HepaRG_HGF: Life Technologies and Expression Analysis (LTEA) Assay for Hepatocyte Growth Facto (HGF) using HepaRG (AID 2283505)
# In short: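 HGF transcript was quantified by TaqMan qRT-PCR against three housekeeping genes after 48 h treatment of HepaRG cells. Exposure ran in duplicate over eight half-log steps topping at 100 uM in 0.5% DMSO vehicle.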
# [8] = read-out: Insulin Like Growth Factor 1 (IGF1), IGF1 (gene 3479); assay: LTEA_HepaRG_IGF1: Life Technologies and Expression Analysis (LTEA) Assay for Insulin Like Growth Factor 1 (IGF1) using HepaRG (AID 2283506)
# In short: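 Endpoint: IGF1 mRNA change by qRT-PCR, housekeeping-normalized, fitted bidirectionally relative to 0.5% DMSO vehicle. Human HepaRG cells were treated 48 h in serum-free induction medium, eight half-log concentrations topping at 100 uM.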
# [9] = read-out: Intercellular Adhesion Molecule 1 (ICAM1), ICAM1 (gene 3383); assay: LTEA_HepaRG_ICAM1: Life Technologies and Expression Analysis (LTEA) Assay for Intercellular Adhesion Molecule 1 (ICAM1) using HepaRG (AID 2283507)
# In short: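 ICAM1 transcript levels measured by qRT-PCR, normalized to three housekeeping genes (ACTB, GAPDH, POLR2A), after 48 h chemical exposure of HepaRG cells. Duplicate eight-point half-log series from 100 uM in 0.5% DMSO; gain or loss fitted against vehicle.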
# [10] = read-out: Insulin-like growth factor-binding protein 1 (IGFBP1), IGFBP1 (gene 3484); assay: LTEA_HepaRG_IGFBP1: Life Technologies and Expression Analysis (LTEA) Assay for Insulin-like growth factor-binding protein 1 (IGFBP1) using HepaRG (AID 2283508)
# In short: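 Read-out is qRT-PCR transcript level normalized to three housekeeping genes, fitted in both directions against 0.5% DMSO. Differentiated HepaRG cells received eight half-log concentrations (top 100 uM) in duplicate for 48 h in serum-free induction medium.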
# [11] = read-out: Interleukin 6 (IL6), IL6 (gene 3569); assay: LTEA_HepaRG_IL6: Life Technologies and Expression Analysis (LTEA) Assay for Interleukin 6 (IL6) using HepaRG (AID 2283509)
# In short: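 qRT-PCR read-out of IL6 transcript, normalized to three housekeeping genes, after 48 h chemical exposure of HepaRG cells; 8-point half-log series, top 100 uM, 0.5% DMSO vehicle. Bidirectional curve fitting against DMSO baseline.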
# [12] = read-out: Interleukin 6 Receptor (IL6R), IL6R (gene 3570); assay: LTEA_HepaRG_IL6R: Life Technologies and Expression Analysis (LTEA) Assay for Interleukin 6 Receptor (IL6R) using HepaRG (AID 2283510)
# In short: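 In this HepaRG screen, test chemicals act on cells for 48 h at up to 100 uM (eight half-log points, duplicate wells). IL6R expression is quantified by qRT-PCR after normalization to ACTB, GAPDH and POLR2A, with DMSO as baseline.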
# [13] = read-out: Potassium channel subfamily K member 1 (KCNK1), KCNK1 (gene 3775); assay: LTEA_HepaRG_KCNK1: Life Technologies and Expression Analysis (LTEA) Assay for Potassium channel subfamily K member 1 (KCNK1) using HepaRG (AID 2283511)
# In short: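 HepaRG, 48 h exposure, 8-pt half-log series top 100 uM, 0.5% DMSO vehicle, duplicates. Readout: KCNK1 transcript by qRT-PCR (Fluidigm array), housekeeping-normalized; bidirectional curve fit relative to DMSO baseline.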
# [14] = read-out: Keratin 19 (KRT19), KRT19 (gene 3880); assay: LTEA_HepaRG_KRT19: Life Technologies and Expression Analysis (LTEA) Assay for Keratin 19 (KRT19) using HepaRG (AID 2283512)
# In short: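 KRT19 transcript measured by TaqMan qRT-PCR, referenced to three housekeeping genes, after HepaRG cells received test chemicals for 48 h. Eight half-log concentrations, top 100 uM, 0.5% DMSO vehicle; increases and decreases both fitted.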
# [15] = read-out: JUN Transcription Factor, JUN (gene 3725); assay: LTEA_HepaRG_JUN: Life Technologies and Expression Analysis (LTEA) Assay for JUN Transcription Factor using HepaRG (AID 2283513)
# In short: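 Gene-expression endpoint: JUN mRNA (qRT-PCR, normalized to three reference genes) in HepaRG cultures treated 48 h with chemicals, duplicate wells, 100 uM maximum with half-log dilutions; bidirectional fitting relative to 0.5% DMSO.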
# [16] = read-out: Lipase C (LIPC), LIPC (gene 3990); assay: LTEA_HepaRG_LIPC: Life Technologies and Expression Analysis (LTEA) Assay for Lipase C (LIPC) using HepaRG (AID 2283514)
# In short: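 HepaRG, 48 h exposure, 8-pt half-log series from 100 uM in 0.5% DMSO, duplicates. Readout: LIPC mRNA by Fluidigm qRT-PCR, housekeeping-normalized (ACTB/GAPDH/POLR2A). Gain or loss fitted bidirectionally against DMSO baseline.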
# [17] = read-out: Lipoprotein lipase (LPL), LPL (gene 4023); assay: LTEA_HepaRG_LPL: Life Technologies and Expression Analysis (LTEA) Assay for Lipoprotein lipase (LPL) using HepaRG (AID 2283515)
# In short: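 HepaRG, 48 h exposure, 8-pt half-log dilutions from 100 uM, 0.5% DMSO vehicle, duplicates; qRT-PCR (Fluidigm array) of LPL mRNA vs housekeeping genes; bidirectional curve fit relative to DMSO baseline.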
# [18] = read-out: MicroRNA 122 (MIR122), gene 406906; assay: LTEA_HepaRG_MIR122: Life Technologies and Expression Analysis (LTEA) Assay for MicroRNA 122 (MIR122) using HepaRG (AID 2283516); also: the transcript read is the microRNA miR-122
# In short: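 Changes in transcript abundance, up or down relative to 0.5% DMSO vehicle, were scored after 48 h chemical treatment of HepaRG cells (maximum 100 uM). Quantification used TaqMan qRT-PCR normalized to housekeeping genes.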
# [19] = read-out: matrix metalloproteinase-10 (MMP10), MMP10 (gene 4319); assay: LTEA_HepaRG_MMP10: Life Technologies and Expression Analysis (LTEA) Assay for matrix metalloproteinase-10 (MMP10) using HepaRG (AID 2283517)
# In short: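 Transcript levels come from Fluidigm qRT-PCR normalized to three housekeeping genes, with curves fitted bidirectionally against 0.5% DMSO. Human HepaRG cells were dosed for 48 hours at concentrations up to 100 uM.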
# [20] = read-out: MYC, MYC (gene 4609); assay: LTEA_HepaRG_MYC: Life Technologies and Expression Analysis (LTEA) Assay for MYC using HepaRG (AID 2283518)
# In short: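 MYC transcript changes, up or down relative to 0.5% DMSO, from TaqMan qRT-PCR normalized to three housekeeping genes. Human HepaRG cultures received chemicals for 48 h at eight half-log concentrations up to 100 uM, in duplicate.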
# Chain of Hypoxia-inducible factor 1-alpha (Homo sapiens) (Q16665 whole entry, looked up): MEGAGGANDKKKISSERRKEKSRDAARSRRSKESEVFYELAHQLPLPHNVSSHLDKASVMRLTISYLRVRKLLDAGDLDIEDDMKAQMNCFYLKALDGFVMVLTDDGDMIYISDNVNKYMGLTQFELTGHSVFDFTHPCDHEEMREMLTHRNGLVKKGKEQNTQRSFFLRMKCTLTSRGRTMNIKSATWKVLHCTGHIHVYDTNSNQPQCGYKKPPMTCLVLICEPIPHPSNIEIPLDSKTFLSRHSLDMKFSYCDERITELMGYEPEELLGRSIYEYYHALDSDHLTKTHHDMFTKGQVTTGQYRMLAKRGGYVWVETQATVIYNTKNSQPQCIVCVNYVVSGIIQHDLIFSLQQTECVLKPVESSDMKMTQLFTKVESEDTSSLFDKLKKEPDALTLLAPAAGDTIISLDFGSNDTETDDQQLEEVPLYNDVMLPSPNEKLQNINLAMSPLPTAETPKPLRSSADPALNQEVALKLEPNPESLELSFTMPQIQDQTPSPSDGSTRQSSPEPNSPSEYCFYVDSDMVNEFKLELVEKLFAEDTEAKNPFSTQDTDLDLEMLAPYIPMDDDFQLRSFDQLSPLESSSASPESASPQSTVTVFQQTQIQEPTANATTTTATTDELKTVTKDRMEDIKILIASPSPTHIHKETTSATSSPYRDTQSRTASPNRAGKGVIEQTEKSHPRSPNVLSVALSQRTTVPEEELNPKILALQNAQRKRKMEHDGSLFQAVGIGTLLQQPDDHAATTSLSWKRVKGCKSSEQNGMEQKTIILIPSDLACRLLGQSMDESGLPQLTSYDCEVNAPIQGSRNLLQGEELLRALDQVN
smiles,measurement,setting,value
C=C(C)C(N)=O,outcome,[1],inactive
same,outcome,[2],inactive
same,outcome,[3],inactive
same,outcome,[4],inactive
same,outcome,[5],inactive
same,outcome,[6],inactive
same,outcome,[7],inactive
same,outcome,[8],inactive
same,outcome,[9],inactive
same,outcome,[10],inactive
same,outcome,[11],inactive
same,outcome,[12],inactive
same,outcome,[13],inactive
same,outcome,[14],inactive
same,outcome,[15],inactive
same,outcome,[16],inactive
same,outcome,[17],inactive
same,outcome,[18],inactive
same,outcome,[19],inactive
same,outcome,[20],inactive
CCCCOCCOCCO,outcome,[1],inactive
same,outcome,[2],inactive
same,outcome,[3],inactive
same,outcome,[4],inactive
same,outcome,[5],inactive
same,outcome,[6],inactive
same,outcome,[7],inactive
same,outcome,[8],inactive
same,outcome,[9],inactive
same,outcome,[10],inactive
same,outcome,[11],inactive
same,outcome,[12],inactive
same,outcome,[13],inactive
same,outcome,[14],inactive
same,outcome,[15],inactive
same,outcome,[16],inactive
same,outcome,[17],inactive
same,outcome,[18],inactive
same,outcome,[19],inactive
same,outcome,[20],inactive
C[C@]12CC[C@@H]3c4ccc(O)cc4CC[C@H]3[C@@H]1CC[C@@H]2O,outcome,[1],inactive
same,outcome,[2],inactive
same,outcome,[3],inactive
same,outcome,[4],inactive
same,outcome,[6],inactive
same,outcome,[7],inactive
same,AC50,[8],31.2 µM (active)
same,outcome,[9],inactive
same,outcome,[10],inactive
same,outcome,[11],inactive
same,outcome,[12],inactive
same,outcome,[13],inactive
same,outcome,[14],inactive
same,outcome,[15],inactive
same,outcome,[16],inactive
same,outcome,[17],inactive
same,outcome,[18],inactive
same,outcome,[19],inactive
same,outcome,[20],inactive
